ROS inducer – cancer cell ROS induction; U2OS ROS induction, H2DCF-DA fluorescence; 46,000 compounds, 2% hits; ROS induction (% of piperlongumine), % at 10 µM; AID 624156; in the data active = ROS induction above about 79%, passing the limit was not always enough;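 note: 0% = DMSO vehicle median and 100% = reference compound median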
YB-1 expr inh – YB-1 expression inhibition; AID 434959; U2OS, qRT-PCR YB-1 vs CDIP delta delta Cp, 16 h; stronger effect = higher value; zero = DMSO, each unit about twofold; delta delta Cp (YB-1 minus CDIP) (test concentration not listed); 30,000 compounds, 0.37% hits;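 active = delta delta Cp rounded down to an integer at or above 3, about 3 SD of DMSO wells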;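 note: higher means less YB-1 transcript or more CDIP transcript relative to DMSO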
Active calls of the source: *; nt = not tested or not shown. Shown are actives, neighbours in structure and some others; about 2.1% of the full set was active somewhere.

SMILES	ROS inducer	YB-1 expr inh
O=C1NC(=O)C(=C/C=C/c2ccccc2)C(=O)N1	-7	0.17
C[C@H]1OC(O[C@H]2[C@@H](O)CC(O[C@H]3[C@@H](O)C[C@H](O[C@H]4CC[C@]5(C)C6CC[C@]7(C)[C@@H](C8=CC(=O)OC8)[C@@H](O)C[C@]7(O)[C@@H]6CC[C@@H]5C4)O[C@@H]3C)O[C@@H]2C)C[C@H](O)C1O (stereo not given in full)	3	0.24
O=C1CC=C2C3CC4N(CCC45c4ccccc4N1C25)C/C3=C/CO (stereo not given)	-1	10*
C=C1C(=O)O[C@@H]2/C=C(/C)CC/C=C(/C)C[C@@H](OC(=O)/C(=C/CO)CO)C12 (stereo not given in full)	66	-0.076
C=C(CO)C(=O)O[C@H]1C/C(C)=C\CC/C(CO)=C\[C@H]2OC(=O)C(=C)[C@H]12	73	-8.4
CC[C@@H]1/C=C\C=C\C[C@H](C)C(O)[C@](C)(O)C(=O)[C@H](C)C(O)[C@H](C)C(=O)[C@H](C)[C@@H](O)[C@H](C)/C=C/C(=O)O[C@H]2[C@@H](C)[C@@H](CC1)O[C@@]1(CC[C@@H](C)[C@@H](C[C@H](C)O)O1)[C@@H]2C (stereo not given in full)	133*	-0.57
C=C1[C@@H](C)[C@H]2[C@H](Cc3ccccc3)NC(=O)[C@]23OC(=O)/C=C\[C@H](O)CCC[C@@H](C)C/C=C/[C@H]3[C@@H]1O	-1	0.46
Cn1c(CCN)nc2ccccc21	16	nt
C/C1=C/[C@@H](C)C/C=C/[C@H]2[C@@H]3O[C@]3(C)[C@@H](C)[C@H]3[C@H](Cc4c[nH]c5ccccc45)NC(=O)[C@]32C(=O)/C=C\C(=O)[C@@H]1O	47	0.48
C[C@@H]1CN([C@H](C)CO)C(=O)CCCn2nncc2CO[C@@H]1CN(C)C(=O)Oc1ccc2ccccc2c1	149*	-0.037
CC(/C=C/[C@@]1(C)[C@H](C)CCC(=O)[C@@H]1C)=C\Cc1c(O)c(Cl)c(C)c(C=O)c1O	-5	0.46
CC1(C)C(=O)C=C[C@@]2(C)C1C(=O)C(=O)[C@]1(C)C2CC[C@@]2(C)[C@H](c3ccoc3)C[C@H]3O[C@]321 (stereo not given in full)	179*	0.45
CCC(C)(O)C(=O)O[C@H]1C(=O)O[C@@H]2C[C@H]3C(C)=CC(=O)[C@@H](O)[C@]3(C)[C@H]3[C@@]4(O)OC[C@]32[C@@H]1[C@@H](C)[C@H]4O (stereo not given in full)	64	0.74
Fc1ccc(C(OCCN2CCN(CCCc3ccccc3)CC2)c2ccc(F)cc2)cc1	2	0.82
COC1CC(OC2C(C)OC(OC3C(C)OC(OC4C(C)OC(O[C@H]5CC[C@@]6(C)C(=CC[C@]7(O)C6CC(OC(=O)c6ccccc6)[C@@]6(C)[C@]7(O)CC[C@@]6(O)C(C)=O)C5)CC4OC)CC3OC)CC2OC)OC(C)C1O (stereo not given in full)	20	0.22
CCOC(=O)C1=C(N)Oc2c(c(=O)oc3ccccc23)C12C(=O)N(CC(=O)OC)c1ccccc12 (stereo not given)	97*	-0.56
C=CCN1C(=O)/C(=C/c2cc(C)n(-c3ccccn3)c2C)C(=O)NC1=S	113*	-0.13
c1ccc(CCCN2CCN(CCOC(c3ccccc3)c3ccccc3)CC2)cc1	23	22*
COC(=O)C1=COC(C)C2CN3CCC4(C(=O)Nc5ccccc54)C3CC12 (stereo not given)	10	-0.15
Clc1cccc(N2CCNCC2)c1	-9	0.17
CO[C@H]1[C@H](O)[C@H](O[C@H]2CC[C@]3(C)C4CC[C@]5(C)[C@H](C6=CC(=O)OC6)CC[C@]5(O)C4CC[C@@H]3C2)O[C@@H](C)[C@@H]1O[C@@H]1O[C@H](CO[C@@H]2O[C@H](CO)[C@@H](O)[C@H](O)[C@H]2O)[C@@H](O)[C@H](O)[C@H]1O (stereo not given in full)	6	-0.089
CNc1ccccc1C(=O)O	6	0.2
CC(=O)OC[C@]12C[C@H](O)C(C)=C[C@H]1O[C@@H]1[C@H](O)[C@@H](OC(C)=O)[C@@]2(C)[C@]12CO2	-2	1.2
CN(CC(=O)Nc1ccc(Cl)cc1C(=O)c1ccccc1)S(=O)(=O)c1ccc(Cl)cc1	6	nt
Cc1ccc(S(=O)(=O)N2CCCCC2)cc1C(=O)Oc1cccc2cccnc12	26	-0.43
COC(=O)C1=COC(C)C2CN3CCc4c([nH]c5cc(OC)ccc45)C3CC12 (stereo not given)	103*	-0.05
CC[C@]12C=CCN3CC[C@@]4(c5ccc(OC)cc5N(C)[C@H]4[C@@](O)(C(=O)OC)[C@@H]1OC(C)=O)[C@@H]32	117*	-0.11

Screening results as filed in PubChem.
